Among all 360,000 compounds or so, about 7,500 (2.1%) were called active. Inconclusive results (about 8%) are left out. The sample holds actives, similar compounds and a random draw of the others, so the mix is not that of the screen. Unmarked numbers belong to inactive results. The call rests on the fitted dose curve; in most records, active means well fitted cell-killing curve with a large enough effect; inconclusive means small, poorly fitted or top-dose-only effect, or effect the other way, or another doubt; inactive means no such curve, though single readings can be large or run the other way.
Potency means the concentration at half of the fitted maximal effect.

This experiment can be described thus: qHTS for induction of synthetic lethality in tumor cells producing 2HG: qHTS for the HT-1080-IDH1KD cell line.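 On activity, negative = toxicity: 0% = DMSO wells and -100% = cell-free medium wells.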 Particulars: HT-1080 IDH1 knockdown viability, ATP luminescence, 48 h; series mostly up to 46.1 µM; activity, negative = toxicity: at the top concentration. In a few lines: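 Assay cells: HT-1080 with IDH1 knockdown, 750 per well, RPMI/5% FBS. Exposure: 48 h at 37 °C following 2 h pre-incubation. Read: CellTiter-Glo luminescence; fitted concentration-response, curve class assigned.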
For orientation: qHTS replaces the single test concentration by a dilution series.
Regarding `COc1ccc(OC)c(S(=O)(=O)n2c([N+](=O)[O-])cnc2C)c1`, the “activity, negative = toxicity” value is 7.69%.

As to `CSc1ncccc1C(=O)N1CCCC(Nc2ccc(F)c(F)c2)C1` (stereo not given), the “activity, negative = toxicity” value was -11%.

In the case of `CC1(C(=O)NS(=O)(=O)C2CC2)CCCN(C(=O)CSc2ccccc2)C1` (stereo not given), the “activity, negative = toxicity” value was 7.52%.

As for `COc1cc(/C=N/NC(=O)c2cc(-c3ccccc3C)nc3ccccc23)cc(OC)c1O`, the “activity, negative = toxicity” value was -16.2%.

`CCOc1ccc(-c2cc(C(=O)N/N=C/c3ccc(O)cc3)c3ccccc3n2)cc1`: the Potency is 5.8 µM (active).

`Cc1ccc(-c2csc(NC3OC(=O)c4ccccc43)n2)cc1` (stereo not given): the Potency was 11.6 µM (active).

As for `Fc1cnc(N2CCOCC2)nc1NCc1ccccc1`, the “activity, negative = toxicity” value is 3.11%.

`O=S1(=O)CC(N2CCN(c3ccccn3)CC2)CN1Cc1ccc(F)cc1` (stereo not given): the “activity, negative = toxicity” value is 12.9%.

As for `COc1ccc(NC(=S)NCc2cccs2)c(OC)c1`, the “activity, negative = toxicity” value is 6.2%.

Take `Nc1nc2c(Br)ccc(Br)c2cc1C(=O)NCCc1ccccc1`: the “activity, negative = toxicity” value is -12.4%.

As for `CCN(c1ccccc1)S(=O)(=O)c1ccc(C(=O)Nc2nccs2)cc1`, the “activity, negative = toxicity” value is 10%.

Take `O=S(=O)(NCCCc1ccccc1)c1ccc(Br)cc1`: the “activity, negative = toxicity” value was 2.69%.

Take `CC(C)[C@H](NC(=O)N1CC(=O)Nc2ccccc21)C(=O)N[C@@H](Cc1c[nH]c2ccccc12)C(=O)O`: the “activity, negative = toxicity” value was -0.456%.

Regarding `CC(CC(=O)O)C(=O)c1ccc(Cl)c([N+](=O)[O-])c1` (stereo not given), the “activity, negative = toxicity” value is 2.94%.

As for `Cc1ccc(-c2nc(-c3ccncc3)no2)c(C)c1`, the “activity, negative = toxicity” value is 1.59%.

As to `Cc1ccccc1C1=N/C(=C/c2cccnc2)C(=O)O1`, the “activity, negative = toxicity” value is 13.6%.

Regarding `CC(=O)NC1=NN(C(C)=O)C(C)(c2ccc(Cl)s2)S1` (stereo not given), the Potency is 2.31 µM (active).

On to `COc1ccccc1CCNS(=O)(=O)c1cn(C)nc1C`, for which the “activity, negative = toxicity” value is -0.537%.

For `O=S(=O)(O)c1nc2ccccc2n1Cc1ccc(Cl)cc1Cl`, the “activity, negative = toxicity” value is -15.2%.

Take `Cc1nc2c(OCc3ccc(Cl)cc3Cl)cccn2c1N(C)CC1CC1`: the Potency was 14.6 µM (active).

For `COc1ccc(C(=O)NCC[N+](C)(C)C)cc1`, the “activity, negative = toxicity” value was 4.15%.

For the compound `O=Cc1cn(CCOc2ccc(F)cc2)c2ccccc12`, the “activity, negative = toxicity” value is -3.73%.

For `CCOc1ccc(CCNC(=O)COC(=O)c2ccc(C)c(S(=O)(=O)N3CCOCC3)c2)cc1OCC`, the “activity, negative = toxicity” value is 4.73%.

On to `CC(C)CC[n+]1ccn(C2=C([O-])c3ccccc3C(=O)/C2=N\S(=O)(=O)c2ccccc2)c1`, for which the Potency is 11.2 µM (active).

Turning to `CCCCCCN1CCN(C2CN(Cc3cn(Cc4ccc(F)cc4)nn3)S(=O)(=O)C2)CC1` (stereo not given), the “activity, negative = toxicity” value is -1.26%.

On to `COC(=O)[C@]12CCCCC=C1N(Cc1ccc(Cl)cc1Cl)C(=O)[C@H](CC(=O)NCc1cccc3ccccc13)C2`, for which the “activity, negative = toxicity” value is -28.4%.

For `COc1ccccc1NC(=O)C(CC(=O)O)Cc1cc(C)cc(C)c1` (stereo not given), the “activity, negative = toxicity” value is 0.14%.

Turning to `O=C(COC(=O)CCc1c[nH]c2ccccc12)Nc1cccc(Cl)c1`, the “activity, negative = toxicity” value is -0.919%.

Regarding `CC1CCCCN1S(=O)(=O)c1ccc(C(=O)Nc2nnc(-c3cccs3)o2)cc1` (stereo not given), the Potency is 8.2 µM (active).

For `CCCCc1nnc(NC(=O)CS(=O)(=O)Cc2ccccc2)s1`, the “activity, negative = toxicity” value was -1.65%.

Consider `CC(C)(O)C1=C[N+](=O)CC=C1`, for which the “activity, negative = toxicity” value is 3.42%.

As to `CC(=O)c1ccc(OCC(=O)N(C)C2CCS(=O)(=O)C2)cc1` (stereo not given), the “activity, negative = toxicity” value is 13.3%.

As for `CN(Cc1c(F)cccc1Cl)C(=O)COC(=O)Cn1cnc2ccccc2c1=O`, the “activity, negative = toxicity” value was 4.82%.

Turning to `CC/C(=N\NC(=S)NC(C)C)c1ccc(OC(F)F)cc1`, the “activity, negative = toxicity” value was -1.89%.

Regarding `CCOC(=O)/C=C/C(=O)OCC(=O)NC(c1ccccc1)c1ccccc1`, the Potency is 20.6 µM (active).

As to `CC[C@@H]1CC2=C(C(=O)OC(C)(C)O2)[C@@H](CC)O1`, the “activity, negative = toxicity” value is -0.785%.

On to `CC1CN(C(=O)CCC(=O)NCc2cccnc2)c2ccccc2O1` (stereo not given), for which the “activity, negative = toxicity” value was -2.22%.

As to `O=c1[nH]c(CCl)nc2cc(-c3ccc(Cl)cc3)sc12`, the Potency is 11.6 µM (active).

In the case of `CCCNC(=O)c1cc(C2CCCN(C(=O)c3ccc4c(c3)CCO4)C2)on1` (stereo not given), the “activity, negative = toxicity” value is 9.93%.

On to `Cc1ccc(Cc2c(-c3ccc(Cl)cc3)nc3c4ccccc4ccn23)cc1`, for which the “activity, negative = toxicity” value is -8.7%.

For the compound `Cc1ccccc1-c1nc(NC(C)C)nc2cc(-c3ccccc3)sc12`, the “activity, negative = toxicity” value was -18.6%.

Turning to `O=C(COc1ccc(Br)cc1F)NC1CCN(Cc2ccccc2)CC1`, the “activity, negative = toxicity” value was -5.88%.

`COc1ccc(Nc2cc(=O)oc3ccccc23)cc1`: the Potency was 5.8 µM (active).

With `CC(C)(C)Cc1c(C2CCCCC2)nc2ccc(Br)cn12`, the “activity, negative = toxicity” value is -20.5%.

With `O=C(NN=Cc1ccc2c(c1)CCC2)c1ccccc1O`, the “activity, negative = toxicity” value was 5.14%.

For `COc1ccc(C(C)C)cc1-c1ccc2nncn2c1`, the “activity, negative = toxicity” value is 3.86%.

Consider `Cc1ccccc1S(=O)(=O)NC(=O)C1(C)CCN1C(=O)C1(c2ccc(Cl)cc2)CC1` (stereo not given), for which the “activity, negative = toxicity” value is 28%.

Consider `COc1ccc([C@H]2N[C@]3(CCCN(CC4CCCCC4)C3=O)[C@H]3C(=O)N(C)C(=O)[C@@H]23)cc1`, for which the “activity, negative = toxicity” value was 12%.

Consider `Cc1cc2nnc(SCC(=O)N3CCN(c4ccccc4)CC3)n2c(N)n1`, for which the “activity, negative = toxicity” value was 21.7%.

`COc1ccc(C(=O)N2CCCCC2c2cc(C(=O)Nc3ccc(F)c(Cl)c3)no2)cc1` (stereo not given): the “activity, negative = toxicity” value was -2.02%.

For the origin of these results see PubChem BioAssay AID686971 (National Center for Advancing Translational Sciences (NCATS), 2013).
